Results published in the supplement of paper PMC6897291.
Counter-ions that a name gives are not always drawn.

Legend:
[1] = test system: U-2932; experiment: growth inhibition by drug alone (1 - RLU/untreated control) (fraction); higher = stronger inhibition; conditions: 177Lu-lilotomab satetraxetan 0 ug/ml
How it was run: (§1)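 With or without 18 h pretreatment by a radiolabelled anti-CD37 antibody conjugate (~600 MBq/mg; 0.5 µg/ml RIVA, 1 µg/ml U-2932), RIVA and U-2932 cells were washed and plated at 3,000 cells/well. Pre-printed compound doses were 10/100 nM for RIVA and 10/1,000 nM for U-2932. Growth inhibition uses RealTime-Glo RLU relative to the untreated no-drug wells. The calculation is 1 − RLU/mean of 48 such wells per plate, with reads daily from day 3 after 1 h at 37°C.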

[2] = test system: RIVA; experiment: as above; conditions: 177Lu-lilotomab satetraxetan 0 ug/ml
How it was run: as §1

[3] = test system: U-2932; experiment: growth inhibition by drug plus 177Lu-lilotomab satetraxetan (1 - RLU/untreated control) (fraction); higher = stronger inhibition; conditions: 177Lu-lilotomab satetraxetan 1 ug/ml
How it was run: as §1

[4] = test system: RIVA; experiment: as above; conditions: 177Lu-lilotomab satetraxetan 0.5 ug/ml
How it was run: as §1

SMILES | growth inhibition by drug alone ([1]; 10 nM, time (day): 3) | growth inhibition by drug alone ([1]; 10 nM, time (day): 4) | growth inhibition by drug alone ([1]; 10 nM, time (day): 5) | growth inhibition by drug alone ([1]; 10 nM, time (day): 6) | growth inhibition by drug alone ([1]; 1000 nM, time (day): 3) | growth inhibition by drug alone ([1]; 1000 nM, time (day): 4) | growth inhibition by drug alone ([1]; 1000 nM, time (day): 5) | growth inhibition by drug alone ([1]; 1000 nM, time (day): 6) | growth inhibition by drug alone ([2]; 10 nM, time (day): 3) | growth inhibition by drug alone ([2]; 10 nM, time (day): 4) | growth inhibition by drug alone ([2]; 10 nM, time (day): 5) | growth inhibition by drug alone ([2]; 10 nM, time (day): 6) | growth inhibition by drug alone ([2]; 100 nM, time (day): 3) | growth inhibition by drug alone ([2]; 100 nM, time (day): 4) | growth inhibition by drug alone ([2]; 100 nM, time (day): 5) | growth inhibition by drug alone ([2]; 100 nM, time (day): 6) | growth inhibition by drug plus 177Lu-lilotomab satetraxetan ([3]; 10 nM, time (day): 3) | growth inhibition by drug plus 177Lu-lilotomab satetraxetan ([3]; 10 nM, time (day): 4) | growth inhibition by drug plus 177Lu-lilotomab satetraxetan ([3]; 10 nM, time (day): 5) | growth inhibition by drug plus 177Lu-lilotomab satetraxetan ([3]; 10 nM, time (day): 6) | growth inhibition by drug plus 177Lu-lilotomab satetraxetan ([3]; 1000 nM, time (day): 3) | growth inhibition by drug plus 177Lu-lilotomab satetraxetan ([3]; 1000 nM, time (day): 4) | growth inhibition by drug plus 177Lu-lilotomab satetraxetan ([3]; 1000 nM, time (day): 5) | growth inhibition by drug plus 177Lu-lilotomab satetraxetan ([3]; 1000 nM, time (day): 6) | growth inhibition by drug plus 177Lu-lilotomab satetraxetan ([4]; 10 nM, time (day): 3) | growth inhibition by drug plus 177Lu-lilotomab satetraxetan ([4]; 10 nM, time (day): 4) | growth inhibition by drug plus 177Lu-lilotomab satetraxetan ([4]; 10 nM, time (day): 5) | growth inhibition by drug plus 177Lu-lilotomab satetraxetan ([4]; 10 nM, time (day): 6) | growth inhibition by drug plus 177Lu-lilotomab satetraxetan ([4]; 100 nM, time (day): 3) | growth inhibition by drug plus 177Lu-lilotomab satetraxetan ([4]; 100 nM, time (day): 4) | growth inhibition by drug plus 177Lu-lilotomab satetraxetan ([4]; 100 nM, time (day): 5) | growth inhibition by drug plus 177Lu-lilotomab satetraxetan ([4]; 100 nM, time (day): 6)
Cc1ccc(C(=O)Nc2ccc(CN3CCN(C)CC3)c(C(F)(F)F)c2)cc1C#Cc1cnc2cccnn12 | -0.0855 | -0.101 | -0.212 | -0.304 | 0.619 | 0.711 | 0.699 | 0.718 | -0.13 | -0.226 | -0.275 | -0.383 | 0.59 | 0.607 | 0.6 | 0.53 | -0.1 | -0.0253 | 0.0155 | 0.0448 | 0.74 | 0.819 | 0.844 | 0.883 | 0.39 | 0.475 | 0.499 | 0.509 | 0.689 | 0.752 | 0.77 | 0.788
C[C@@H](Oc1cc(-n2cnc3ccc(CN4CCN(C)CC4)cc32)sc1C(N)=O)c1ccccc1C(F)(F)F | 0.444 | 0.458 | 0.438 | 0.516 | 0.94 | 0.961 | 0.973 | 0.981 | 0.364 | 0.265 | 0.248 | 0.223 | 0.944 | 0.961 | 0.967 | 0.969 | 0.423 | 0.489 | 0.536 | 0.644 | 0.926 | 0.959 | 0.975 | 0.982 | 0.759 | 0.799 | 0.824 | 0.853 | 0.943 | 0.964 | 0.974 | 0.981
CN1CC[C@H](c2c(O)cc(O)c3c(=O)cc(-c4ccccc4Cl)oc23)[C@H](O)C1 [Flavopiridol hydrochloride] | -0.0754 | -0.0311 | -0.0181 | 0.00401 | 0.957 | 0.967 | 0.974 | 0.979 | -0.111 | -0.116 | -0.189 | -0.255 | 0.504 | 0.533 | 0.499 | 0.385 | -0.0108 | 0.0505 | 0.0958 | 0.189 | 0.965 | 0.972 | 0.978 | 0.983 | 0.521 | 0.567 | 0.566 | 0.567 | 0.615 | 0.69 | 0.704 | 0.72
COc1cc2nccc(Oc3ccc(NC(=O)NC4CC4)c(Cl)c3)c2cc1C(N)=O [E7080 (Lenvatinib)] | -0.0768 | -0.0782 | -0.0262 | 0.0583 | -0.0598 | -0.0139 | -0.0471 | 0.0893 | -0.272 | -0.277 | -0.3 | -0.325 | -0.113 | -0.192 | -0.168 | -0.219 | -0.0798 | -0.0346 | 0.0178 | 0.0795 | -0.0775 | 0.00296 | 0.0372 | 0.201 | 0.331 | 0.478 | 0.485 | 0.496 | 0.364 | 0.44 | 0.454 | 0.461
N#CC[C@H](C1CCCC1)n1cc(-c2ncnc3[nH]ccc23)cn1 | 0.018 | 0.0281 | -0.0548 | -0.139 | -0.0929 | -0.0506 | -0.111 | -0.125 | 0.0229 | -0.0212 | -0.0792 | -0.268 | -0.143 | -0.098 | -0.128 | -0.247 | 0.00599 | 0.0333 | -0.193 | 0.112 | -0.166 | -0.0146 | -0.0674 | -0.122 | 0.32 | 0.445 | 0.469 | 0.488 | 0.269 | 0.379 | 0.376 | 0.348
CCOc1cc(C(=O)Nc2ccc(Cl)c(-c3nc4ccccc4[nH]3)c2)cc(OCC)c1OCC | -0.0835 | 0.00922 | -0.0921 | -0.101 | 0.0527 | 0.106 | 0.057 | 0.0205 | 0.0892 | 0.061 | 0.00986 | -0.126 | 0.409 | 0.248 | 0.22 | 0.167 | -0.0124 | 0.0291 | 0.0337 | 0.147 | 0.147 | 0.267 | 0.28 | 0.362 | 0.452 | 0.548 | 0.564 | 0.568 | 0.625 | 0.648 | 0.668 | 0.654
CO[C@H]1C[C@@H]2CC[C@@H](C)[C@@](O)(O2)C(=O)C(=O)N2CCCC[C@H]2C(=O)O[C@H]([C@H](C)C[C@@H]2CC[C@@H](O)[C@H](OC)C2)CC(=O)[C@H](C)/C=C(\C)[C@@H](O)[C@@H](OC)C(=O)[C@H](C)C[C@H](C)/C=C/C=C/C=C/1C [Rapamycin (Sirolimus)] | 0.724 | 0.686 | 0.609 | 0.544 | 0.737 | 0.722 | 0.658 | 0.599 | 0.777 | 0.792 | 0.785 | 0.748 | 0.8 | 0.833 | 0.827 | 0.803 | 0.692 | 0.666 | 0.631 | 0.623 | 0.703 | 0.69 | 0.662 | 0.657 | 0.839 | 0.875 | 0.88 | 0.873 | 0.829 | 0.867 | 0.88 | 0.878
